Reference: PubChem BioAssay
Activity calls are given as the source filed them.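 How the source made its calls, unless noted: active means inhibition at or above 50% at 10 µM; inactive means inhibition below 50%.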

Experiments:
[1] = inhibitors of TNFa-induced NFkB p65 translocation, primary screen, imaging, HUVEC, MLSMR starter and 10KST1 sets (AID 438;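 active means inhibition above 20% together with a positive visual image hit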;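 further: compound added about 3h40 before a 20 min TNFalpha stimulation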;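 on inhibition: signal is the nuclear over cytoplasmic p65 intensity ratio per well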); details: HUVEC TNFa-induced p65 nuclear translocation; cell count: measured here: nuclei count (cytotoxicity indicator), at 2.08 µM; inhibition: at 2 µM, stronger effect = higher value, 0% TNFa-plus-vehicle, 100% no-TNFa wells
[2] = inhibitors of mutant huntingtin aggregation, primary screen, imaging, exon1htt(103Q)mCFP cells, high-content imaging (AID 483;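 active means visual image review flags a hit and inhibition of aggregation exceeds 20%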;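 further: compound exposure lasted 3 days before fixation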;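 on nuclei count: percent of the per-plate median nuclei count of sample wells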); details: exon1htt(103Q)mCFP cell line, aggregate imaging, at 2 µM; inhibition of aggregation: stronger effect = higher value; nuclei count: measured here: cell count, toxicity
[3] = inhibitors of E-selectin induction by TNFa, primary screen, imaging, HUVEC, immunofluorescence, MLSMR starter and 10KST1 sets (AID 487;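 active means visually confirmed hit in the image check and inhibition above 20%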;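 on inhibition: signal is fraction of cell area covered by stained E-selectin grains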;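 on nuclei count: 100% = median nuclei count of all wells on the same plate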); details: HUVEC TNFalpha-induced E-selectin immunofluorescence imaging, at 2 µM; inhibition: stronger effect = higher value; nuclei count: measured here: cell number, toxicity
[4] = target: Voltage-gated potassium channel subunit beta-2 (Rattus norvegicus) (UniProt P62483); test: KvBeta enzyme negative modulators, primary screen, biochemical, NADPH fluorescence (AID 622;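 active means fluorescence slope higher than the sample average by over 3 SD, cut at about -0.22 in these data, passing the limit was not always enough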;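 further: slope of raw intensity against log time taken from 70 to 1610 s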); details: recombinant KvBeta, 4-cyanobenzaldehyde reduction, at 10 µM, stronger effect = higher value
Sequence of Voltage-gated potassium channel subunit beta-2 (Rattus norvegicus) (P62483 whole entry, looked up): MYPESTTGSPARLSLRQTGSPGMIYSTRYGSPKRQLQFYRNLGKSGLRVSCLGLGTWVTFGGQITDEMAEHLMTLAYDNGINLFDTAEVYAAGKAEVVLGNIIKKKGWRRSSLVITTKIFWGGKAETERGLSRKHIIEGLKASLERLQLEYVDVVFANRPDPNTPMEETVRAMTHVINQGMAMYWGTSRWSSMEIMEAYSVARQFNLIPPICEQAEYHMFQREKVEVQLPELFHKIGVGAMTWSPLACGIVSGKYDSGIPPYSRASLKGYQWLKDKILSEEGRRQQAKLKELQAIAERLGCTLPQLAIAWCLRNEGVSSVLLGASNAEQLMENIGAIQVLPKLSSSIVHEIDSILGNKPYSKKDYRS

[5] = target: Voltage-gated potassium channel subunit beta-2 (Rattus norvegicus) (UniProt P62483); test: KvBeta positive modulators, primary screen, biochemical, NADPH fluorescence (AID 623;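 active means NADPH fluorescence slope more negative than the mean of all samples by about 3 SD, 99.7% confidence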;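 further: fluorescence intensity change per second fitted from 20 to 320 s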); details: Recombinant KvBeta, NADPH fluorescence decrease slope, 10 min; at 10 µM; stronger effect = lower value
[6] = target: Alpha-2C adrenergic receptor (Homo sapiens) (UniProt P18825); test: modulators of alpha2C/GIRK thallium flux, primary screen, cell-based, HEK293 alpha2C/GIRK1/2 (AID 624;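 active means fluorescence slope after compound addition differing from the mean of all screened samples at 99.7% confidence, in either direction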;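 further: slope of fluorescence ratio to pre-addition baseline per second over 15 to 24 s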); details: thallium flux BTC fluorescence, at 10 µM, actives lie on both sides
Sequence of Alpha-2C adrenergic receptor (Homo sapiens) (P18825 whole entry, looked up): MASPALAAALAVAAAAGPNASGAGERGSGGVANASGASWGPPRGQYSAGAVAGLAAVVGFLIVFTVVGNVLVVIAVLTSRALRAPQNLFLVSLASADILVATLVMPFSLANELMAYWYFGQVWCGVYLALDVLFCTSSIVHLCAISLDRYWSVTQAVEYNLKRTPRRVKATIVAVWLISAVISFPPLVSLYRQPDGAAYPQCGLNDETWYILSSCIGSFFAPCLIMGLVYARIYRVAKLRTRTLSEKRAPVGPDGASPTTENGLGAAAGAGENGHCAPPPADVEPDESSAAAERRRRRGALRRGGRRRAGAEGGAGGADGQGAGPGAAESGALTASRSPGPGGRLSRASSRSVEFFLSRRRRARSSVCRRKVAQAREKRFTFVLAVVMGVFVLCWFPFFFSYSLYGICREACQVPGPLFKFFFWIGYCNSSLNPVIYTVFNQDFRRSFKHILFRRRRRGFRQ

[7] = inhibitors of Sendai virus-induced IRF3 signaling, primary screen, TLR/RLR signaling modifier project, cell-based, Sendai virus stimulus, luciferase, 10K MLSCN set (AID 602276); details: HEK293 RL24 IRF3 luciferase reporter, at 10 µM, stronger effect = higher value;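 further: firefly luciferase from ISG56 promoter only with Renilla not read in this screen; 0% = Sendai virus plus DMSO and 100% = medium plus DMSO without virus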
[8] = inhibitors of poly I:C-induced TLR3 signaling, primary screen, cell-based, poly I:C stimulus, luciferase, 10K MLSCN set (AID 602277;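 active means inhibition of the reporter signal at or above 50%; inactive means inhibition below 50%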); details: HEK293-TLR3 RL24 IRF3 luciferase reporter, at 10 µM, stronger effect = higher value

| Compound | cell count [1] | inhibition [1] | inhibition of aggregation [2] | nuclei count [2] [%] | inhibition [3] | nuclei count [3] [%] | fluorescence slope [4] | NADPH fluorescence slope [5] | slope [6] | inhibition [7] | inhibition [8] |
| --- | --- | --- | --- | --- | --- | --- | --- | --- | --- | --- | --- |
| Fc1ccc(Cn2nnc(-c3ccc(CN4CCOCC4)cc3)n2)cc1 | 299 | 4.3% (inactive) | 11.5% (inactive) | 102 | 9.3% (inactive) | 117 | -0.44 (inactive) | -1.1e-05 (inactive) | 0.00406 (inactive) | -2.6% (inactive) | -37.2% (inactive) |
| CCCCSc1nc2c(cnn2-c2ccc(F)cc2)c(=O)[nH]1 | 619 | -10.7% (inactive) | 13.9% (inactive) | 81.3 | -19.6% (inactive) | 122 | -0.458 (inactive) | -3.7e-05 (inactive) | 0.00558 (inactive) | 4.85% (inactive) | 12.8% (inactive) |
| O=C(COC(=O)CCC(=O)c1cccs1)NCc1ccco1 | 469 | -20.9% (inactive) | 1.1% (inactive) | 101 | -16.1% (inactive) | 86.1 | -0.332 (inactive) | -5.5e-05 (inactive) | 0.00705 (inactive) | 18% (inactive) | 25.1% (inactive) |
| Cc1ccc2c(CNCc3ccco3)cc(=O)oc2c1 | 712 | 7.3% (inactive) | 21.5% (inactive) | 87.6 | -10.2% (inactive) | 96.6 | -0.519 (inactive) | -1.9e-05 (inactive) | 0.00495 (inactive) | -18.6% (inactive) | -70.4% (inactive) |
| O=C(NCCCCNC(=O)c1cccnc1)c1cccnc1 | 514 | 10.1% (inactive) | 8.2% (inactive) | 99.6 | -31.4% (inactive) | 116 | -0.64 (inactive) | 3.6e-05 (inactive) | 0.00666 (inactive) | 13.9% (inactive) | 26.9% (inactive) |
| COc1ccc(CNc2oc(-c3ccccc3)nc2C#N)cc1 | 458 | 5% (inactive) | -12.2% (inactive) | 99.5 | -19.4% (inactive) | 67.2 | -0.523 (inactive) | 2.8e-05 (inactive) | 0.00683 (inactive) | -29.8% (inactive) | -35.1% (inactive) |
| CCOc1ccc(NC(=O)CSc2nc3cccnc3n2CC)cc1 | 579 | -15.8% (inactive) | -26.9% (inactive) | 92.3 | -54.8% (inactive) | 102 | -0.487 (inactive) | -2.4e-05 (inactive) | 0.00547 (inactive) | 12.5% (inactive) | 25.8% (inactive) |
| COc1ccc(C)cc1NC(=O)CN(Cc1nnc(-c2ccc(Cl)cc2)o1)C1CCCC1 | 392 | 2.4% (inactive) | -4.1% (inactive) | 85.9 | -43.8% (inactive) | 110 | -0.478 (inactive) | 2.2e-05 (inactive) | 0.00634 (inactive) | -26.9% (inactive) | -33.6% (inactive) |
| C=CCN(C(=O)CNS(=O)(=O)c1ccccc1)C(C(=O)NCCOC)c1ccncc1 (configuration not stated) | 543 | -18.3% (inactive) | 18.4% (inactive) | 93.8 | 7.6% (inactive) | 80.2 | -0.478 (inactive) | 3.8e-06 (inactive) | 0.00567 (inactive) | 11% (inactive) | 5.34% (inactive) |
| O=C(COC(=O)C1CCN(S(=O)(=O)c2cccs2)CC1)c1cc2ccccc2o1 | 536 | -8.3% (inactive) | -0.1% (inactive) | 98.7 | -97.6% (inactive) | 112 | -0.501 (inactive) | -1.4e-05 (inactive) | 0.00534 (inactive) | 12.4% (inactive) | 31.7% (inactive) |
| Cc1nc2ncnn2c(C)c1CCC(=O)NCCCN1CCN(c2cccc(Cl)c2)CC1 | 352 | -2% (inactive) | -0.5% (inactive) | 99.1 | -40.4% (inactive) | 107 | -0.505 (inactive) | -5.1e-05 (inactive) | 0.0065 (inactive) | 4.7% (inactive) | 16.9% (inactive) |
| O=C(CSc1ncnc2c1cnn2-c1ccccc1)Nc1ccccc1 | 316 | 2.4% (inactive) | 8.4% (inactive) | 106 | -42% (inactive) | 115 | -0.493 (inactive) | -1.4e-05 (inactive) | 0.00569 (inactive) | 13.5% (inactive) | 23.8% (inactive) |
| CC1CCN(C(=O)CSc2nc3c(cnn3-c3ccccc3)c(=O)[nH]2)CC1 | 472 | 2.3% (inactive) | -5.6% (inactive) | 102 | 14.9% (inactive) | 79.5 | -0.582 (inactive) | -2.5e-05 (inactive) | 0.00596 (inactive) | 10.9% (inactive) | 28.1% (inactive) |
| CCOP(=O)(c1ccc(N(C)C)cc1)C(O)c1ccccc1OC (configuration not stated) | 728 | -5.5% (inactive) | -2.8% (inactive) | 113 | -31.9% (inactive) | 116 | -0.387 (inactive) | 4.7e-05 (inactive) | 0.00598 (inactive) | 1.78% (inactive) | 10.6% (inactive) |
| Cc1cccc(N2C(=O)CC(N3CCN(c4cccc(C(F)(F)F)c4)CC3)C2=O)c1 (configuration not stated) | 593 | -7.2% (inactive) | 3.8% (inactive) | 126 | -13.6% (inactive) | 119 | -0.386 (inactive) | 8.5e-06 (inactive) | 0.00436 (inactive) | 10.3% (inactive) | 36.4% (inactive) |
| COC(=O)[C@H](C)NC(=O)Nc1cc(OC)ccc1OC | 572 | -15.2% (inactive) | -17.4% (inactive) | 114 | -11% (inactive) | 103 | -0.586 (inactive) | 1.8e-05 (inactive) | 0.00542 (inactive) | -3.29% (inactive) | -52% (inactive) |
| O=C(CN1CCOCC1)N1CCCc2c1c(=O)oc1ccc(OCc3ccccc3)cc21 | 427 | 7.3% (inactive) | 5.6% (inactive) | 109 | -40.7% (inactive) | 109 | -0.589 (inactive) | -4.6e-05 (inactive) | 0.00267 (inactive) | -0.877% (inactive) | 9.59% (inactive) |
| O=C(c1ccc2nc(N3CCCCC3)sc2c1)N1CCN(c2ccccn2)CC1 | 669 | -0.8% (inactive) | -24.8% (inactive) | 99.9 | 5% (inactive) | 118 | -0.589 (inactive) | 5.6e-06 (inactive) | 0.00632 (inactive) | -4.41% (inactive) | 3.71% (inactive) |
| CCc1nn(CC(=O)N2CCN(Cc3ccc4c(c3)OCO4)CC2)c(=O)c2cc3occc3n12 | 341 | 1.7% (inactive) | -11.1% (inactive) | 90.2 | -0.9% (inactive) | 105 | -0.353 (inactive) | -1.6e-05 (inactive) | 0.00432 (inactive) | -5.95% (inactive) | -24.9% (inactive) |
| COc1cc(Br)cc(/C=N/c2ncn[nH]2)c1O | 376 | -8.7% (inactive) | -2.5% (inactive) | 101 | -35% (inactive) | 117 | -0.467 (inactive) | 7.7e-05 (inactive) | 0.00616 (inactive) | 12.8% (inactive) | 24.8% (inactive) |
| Cc1oc(-c2ccc(Cl)cc2)nc1CS(=O)CC(=O)NCCCN(C)C1CCCCC1 (configuration not stated) | 584 | 3.8% (inactive) | -6.2% (inactive) | 94.6 | -47% (inactive) | 127 | -0.603 (inactive) | 1.3e-05 (inactive) | 0.00462 (inactive) | 15.7% (inactive) | 30.4% (inactive) |
| CCC(C)NC(=O)c1cc(CC(C)C)on1 (configuration not stated) | 880 | 3.5% (inactive) | 21.8% (inactive) | 80.5 | -78.2% (inactive) | 127 | -0.61 (inactive) | -1.9e-05 (inactive) | 0.00602 (inactive) | -59.4% (inactive) | -111% (inactive) |
| CC(=O)c1ccc(-n2nnnc2SCC(=O)N2CCc3ccccc3C2)cc1 | 434 | -12.9% (inactive) | 12.1% (inactive) | 104 | 0% (inactive) | 93.6 | -0.51 (inactive) | 2.1e-05 (inactive) | 0.0053 (inactive) | 2.55% (inactive) | 5.8% (inactive) |
| CCCOc1ccc(S(=O)(=O)NCCCN2CCOCC2)c2ccccc12 | 402 | 5.8% (inactive) | -33.7% (inactive) | 106 | -43.1% (inactive) | 118 | -0.418 (inactive) | -4.8e-05 (inactive) | 0.00402 (inactive) | 16% (inactive) | 13.7% (inactive) |
| O=C(NCc1nnc(SCC(=O)N2CCC(Cc3ccccc3)CC2)o1)c1ccccc1F | 574 | -0.4% (inactive) | 4.4% (inactive) | 112 | 5.1% (inactive) | 110 | -0.549 (inactive) | -5.6e-05 (inactive) | 0.00657 (inactive) | -4.5% (inactive) | 8.45% (inactive) |
| Cn1cccc1Cc1nnc(SCC(=O)Nc2ccccc2F)n1-c1ccc(F)cc1 | 878 | -2.3% (inactive) | -8.8% (inactive) | 108 | -44.3% (inactive) | 113 | -0.561 (inactive) | -8.8e-05 (inactive) | 0.00608 (inactive) | 5.41% (inactive) | 24.9% (inactive) |
| CC1CCCCC1NC(=O)C1CCN(C(=O)NC2CCCCC2)CC1 (configuration not stated) | 172 | -4.9% (inactive) | 20.6% (inactive) | 71.9 | 2.1% (inactive) | 79.8 | -0.448 (inactive) | -4.6e-05 (inactive) | 0.00366 (inactive) | 13.5% (inactive) | 28.2% (inactive) |
